In PubChem BioAssay (Tox21):
Records with an inconclusive call do not appear. Activity calls are given as the source filed them. Unless noted, calls follow the shape of the dose curve; as a rule, active = well fitted curve in the direction sought with a large enough effect in the repeat runs; inconclusive = weak or mixed curves; inactive = no such curve, though single readings can be large; an effect the other way counts as inactive or inconclusive.

Experiments:
[1] = qHTS assay to identify small molecule agonists of the sonic hedgehog signaling (Shh) pathway (AID 1259368; calls by dose curve;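 also: NIH/3T3-derived 3T3Gli1-Luc cells carrying a stable Gli1-driven firefly luciferase reporter; series mostly up to about 92 µM; nearly all actives have a fitted effect of over 15% in size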)
Method in brief: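 Read-out: firefly luciferase luminescence from a Gli1 response element reporter stably integrated in NIH/3T3-derived 3T3Gli1-Luc cells, measured 30 min at room temperature after reagent addition. Compound exposure lasted 24 hr at 37 C, 5% CO2.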

[2] = qHTS assay to identify small molecule antagonists of the sonic hedgehog signaling (Shh) pathway (AID 1259369; calls by dose curve; also: nearly all actives have a fitted effect of over 45% in size)
Method in brief: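 Luminescence readout: firefly Luc under Gli1 response element in 3T3Gli1-Luc cells (NIH/3T3 clone). Antagonist mode, stimulation by conditioned medium; compound exposure 24hr at 37 C, 5% CO2.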

[3] = qHTS assay to identify small molecule agonists of the androgen receptor (AR) signaling pathway in the presence of an antagonist - cell viability counter screen (AID 1259379);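 also: MDA-kb2 human breast cancer cells carrying an MMTV luciferase reporter; series mostly up to about 92 µM; nearly all actives have a fitted effect of over 25% in size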
Method in brief: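 Viability counter screen: CellTiter-Fluor fluorescence, measured in the same wells as the luciferase read-out. MDA-kb2 cells, 3,000/well, with nilutamide at 3.0uM final and compounds at 15 concentrations, 16 hr at 37C, 0% CO2.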

[4] = qHTS assay to identify small molecule agonists of the estrogen receptor beta (ER-beta) signaling pathway - cell viability counter screen (AID 1259380); also: nearly all actives have a fitted effect of over 30% in size
Method in brief: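 Luminescence read-out (CellTiter-Glo, 30 min, room temp) taken in the same wells as the beta-lactamase reporter assay; ER-beta-UAS-bla HEK293T cells exposed to DMSO-dissolved compounds for 16 hr at 37C in 2% charcoal-stripped FBS medium.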

[5] = qHTS assay to identify small molecule antagonists of the estrogen receptor beta (ER-beta) signaling pathway - cell viability counter screen (AID 1259382); also: series mostly up to about 92 µM; nearly all actives have a fitted effect of over 55% in size
Method in brief: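 Luminescent ATP read-out (CellTiter-Glo, 30 min, RT) taken in the same wells as the bla reporter assay. HEK293T ER-beta-UAS-bla cells in 2% charcoal-stripped FBS were exposed to compounds with 1nM E2 for 16 hr at 37C.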

[6] = biological target: Estrogen receptor (Homo sapiens) (UniProt P03372); assay: qHTS assay to identify small molecule agonists of the estrogen receptor alpha (ER-alpha) signaling pathway in the presence of an antagonist (AID 1259383; calls by dose curve; also: top concentration of the series differs between compounds; nearly all actives have a fitted effect of over 15% in size)
Chain of Estrogen receptor (Homo sapiens) (P03372 whole entry, looked up): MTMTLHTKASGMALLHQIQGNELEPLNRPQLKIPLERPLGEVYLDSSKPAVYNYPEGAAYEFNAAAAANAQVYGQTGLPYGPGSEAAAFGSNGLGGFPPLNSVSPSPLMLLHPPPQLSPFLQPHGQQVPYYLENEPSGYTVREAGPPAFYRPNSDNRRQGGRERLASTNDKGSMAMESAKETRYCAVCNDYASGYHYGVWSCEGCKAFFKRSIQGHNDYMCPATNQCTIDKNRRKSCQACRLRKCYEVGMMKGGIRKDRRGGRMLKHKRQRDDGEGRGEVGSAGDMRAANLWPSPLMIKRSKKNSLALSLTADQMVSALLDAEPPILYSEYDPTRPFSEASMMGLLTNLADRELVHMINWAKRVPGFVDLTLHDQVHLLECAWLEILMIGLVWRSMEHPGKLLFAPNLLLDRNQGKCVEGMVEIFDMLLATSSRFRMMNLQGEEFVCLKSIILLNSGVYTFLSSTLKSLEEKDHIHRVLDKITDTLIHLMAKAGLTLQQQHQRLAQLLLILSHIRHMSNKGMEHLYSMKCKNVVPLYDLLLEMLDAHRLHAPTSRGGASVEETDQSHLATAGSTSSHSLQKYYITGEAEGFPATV
Method in brief: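 Luciferase luminescence (ONE-Glo, 30min at room temperature) measured in VM7Luc4E2 cells after 22hr compound exposure at 15 concentrations, with 10.0nM ICI-182,780 final present; cells express endogenous ER-alpha and carry four EREs upstream of luciferase.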

[7] = qHTS assay to identify small molecule agonists or antagonists of the thyroid stimulating hormone receptor (TSHR) signaling pathway - wild type cell line counter screen (AID 1259384; calls by dose curve)
Method in brief: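 Wild-type HEK293 cells were plated 18 h at 37 C/5% CO2, pin-dosed with compound plus Ro20-1724 medium, held 30 min at room temperature, then given cAMP-d2 and anti-cAMP-cryptate; fluorescence was read after 1 h. Fifteen concentrations, triplicate.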

[8] = biological target: Thyrotropin receptor (Homo sapiens) (UniProt P16473); assay: qHTS assay to identify small molecule antagonists of the thyroid stimulating hormone receptor (TSHR) signaling pathway (AID 1259385; calls by dose curve; also: nearly all actives have a fitted effect of over 20% in size)
Chain of Thyrotropin receptor (Homo sapiens) (P16473 whole entry, looked up): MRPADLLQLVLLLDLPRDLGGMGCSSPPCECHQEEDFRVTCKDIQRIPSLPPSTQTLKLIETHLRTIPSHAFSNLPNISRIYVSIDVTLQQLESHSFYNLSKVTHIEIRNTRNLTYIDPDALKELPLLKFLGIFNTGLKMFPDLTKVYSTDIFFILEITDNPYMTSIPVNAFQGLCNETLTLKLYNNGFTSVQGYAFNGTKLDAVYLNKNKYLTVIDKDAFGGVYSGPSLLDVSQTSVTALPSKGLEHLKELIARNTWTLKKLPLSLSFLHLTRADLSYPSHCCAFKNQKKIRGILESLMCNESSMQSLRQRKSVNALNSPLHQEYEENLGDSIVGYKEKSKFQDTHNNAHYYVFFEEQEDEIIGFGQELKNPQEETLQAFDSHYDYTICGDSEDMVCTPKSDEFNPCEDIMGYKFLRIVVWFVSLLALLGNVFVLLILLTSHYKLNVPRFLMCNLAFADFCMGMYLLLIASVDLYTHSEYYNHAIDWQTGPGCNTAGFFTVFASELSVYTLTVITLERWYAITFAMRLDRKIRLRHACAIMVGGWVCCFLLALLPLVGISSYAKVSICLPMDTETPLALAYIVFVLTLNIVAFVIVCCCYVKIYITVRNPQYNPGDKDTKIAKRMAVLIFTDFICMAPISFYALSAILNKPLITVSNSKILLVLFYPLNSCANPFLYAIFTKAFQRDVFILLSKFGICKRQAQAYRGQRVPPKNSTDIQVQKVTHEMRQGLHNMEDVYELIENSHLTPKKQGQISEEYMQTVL
Method in brief: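 TSHR-HEK293 cells were plated and held 18 h at 37C/5% CO2, then given compound plus Ro20-1724 and stimulated with TSH at 1.5 ng/mL final. After 30 min at room temperature, cAMP was detected with cAMP-d2/anti-cAMP-cryptate (1 h) by fluorescence.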

[9] = qHTS assay to identify small molecule agonists of the estrogen receptor alpha (ER-alpha) signaling pathway in the presence of an antagonist - cell viability counter screen (AID 1259386);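 also: series mostly up to about 92 µM; cells exposed to compounds for 22 h at 37 °C before the viability read; nearly all actives have a fitted effect of over 30% in size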
Method in brief: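 Read-out: CellTiter-Fluor fluorescence after 1hr reagent incubation, measured in the same wells as the luciferase readout. VM7Luc4E2 cells were exposed to 15 compound concentrations with 10.0nM ICI-182,780 for 22hr at 37C.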

[10] = biological target: Progesterone receptor (Homo sapiens) (UniProt P06401); assay: qHTS assay to identify small molecule agonists of the progesterone receptor (PR) signaling pathway (AID 1346784; calls by dose curve; also: nearly all actives have a fitted effect of over 30% in size; also: potency is read from the fitted curve at half-maximal effect)
Chain of Progesterone receptor (Homo sapiens) (P06401 whole entry, looked up): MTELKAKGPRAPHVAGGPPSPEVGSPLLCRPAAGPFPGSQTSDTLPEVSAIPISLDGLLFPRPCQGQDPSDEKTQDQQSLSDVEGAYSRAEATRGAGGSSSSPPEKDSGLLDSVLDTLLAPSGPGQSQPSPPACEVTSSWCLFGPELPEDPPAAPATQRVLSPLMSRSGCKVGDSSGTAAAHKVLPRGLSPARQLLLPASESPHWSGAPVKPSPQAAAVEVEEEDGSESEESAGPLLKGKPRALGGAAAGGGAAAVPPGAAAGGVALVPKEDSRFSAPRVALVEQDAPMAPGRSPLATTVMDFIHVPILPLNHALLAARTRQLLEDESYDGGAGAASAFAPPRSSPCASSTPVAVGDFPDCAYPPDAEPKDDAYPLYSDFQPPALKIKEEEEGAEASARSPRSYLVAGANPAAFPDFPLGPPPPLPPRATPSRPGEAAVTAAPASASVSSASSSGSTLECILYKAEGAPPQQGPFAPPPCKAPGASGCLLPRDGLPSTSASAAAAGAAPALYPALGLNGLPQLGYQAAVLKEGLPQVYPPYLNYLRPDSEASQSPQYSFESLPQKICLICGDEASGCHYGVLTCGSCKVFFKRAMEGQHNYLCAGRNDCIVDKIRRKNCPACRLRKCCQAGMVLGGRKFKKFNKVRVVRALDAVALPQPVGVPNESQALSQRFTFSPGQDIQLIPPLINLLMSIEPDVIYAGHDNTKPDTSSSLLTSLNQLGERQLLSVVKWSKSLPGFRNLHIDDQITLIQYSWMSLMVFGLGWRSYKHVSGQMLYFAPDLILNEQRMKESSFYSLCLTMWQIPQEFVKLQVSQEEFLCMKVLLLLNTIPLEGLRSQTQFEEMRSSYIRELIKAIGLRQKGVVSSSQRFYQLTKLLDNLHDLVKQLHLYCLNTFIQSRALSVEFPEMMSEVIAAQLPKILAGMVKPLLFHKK
Method in brief: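 Agonist mode, quantitative HTS format in a HEK 293T line expressing a UAS-controlled beta-lactamase reporter; 16 hr compound exposure at 37C in 2% charcoal-stripped FBS, then LiveBLAzer B/G FRET fluorescence.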

[11] = biological target: Progesterone receptor (Homo sapiens) (UniProt P06401); assay: qHTS assay to identify small molecule antagonists of the progesterone receptor (PR) signaling pathway (AID 1346795; active = well fitted inhibition curve with a large enough effect in the signal ratio in the repeat runs, not every such curve was filed as active; the % refers to the signal ratio)
Method in brief: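 HEK293T PR-UAS-bla reporter cells in charcoal-stripped serum (2%) received compound after a 6 hr settling period, followed by R5020 agonist at 1 nM final; 16 hr incubation preceded the FRET substrate step and fluorescence measurement.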

[12] = qHTS assay to identify small molecule antagonists of the progesterone receptor (PR) signaling pathway - cell viability counter screen (AID 1346798); also: series mostly up to about 92 µM; nearly all actives have a fitted effect of over 50% in size
Method in brief: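 Same-well multiplex: after 16 hr at 37C with compound and R5020 stimulation, HEK293T cells carrying a UAS-bla reporter received LiveBLAzer substrate (2 hr RT), then CellTiter-Glo (30 min RT) for luminescent viability.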

[13] = qHTS assay to identify small molecule agonists of the progesterone receptor (PR) signaling pathway - cell viability counter screen (AID 1346799; calls by dose curve; also: nearly all actives have a fitted effect of over 45% in size)
Method in brief: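 Counter screen for cytotoxicity: compound-treated PR-UAS-bla HEK293T cells (16 hr, 37C, 5% CO2) were assayed with CellTiter-Glo, luminescence measured after 30 min at room temperature.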

[14] = qHTS assay to identify small molecule antagonists of the TGF-beta/Smad signaling pathway - cell viability counter screen (AID 1346824); also: nearly all actives have a fitted effect of over 50% in size
Method in brief: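 SBE-bla HEK 293T cells were plated overnight at 37 C, then given compounds in DMSO plus TGF-beta1 (added as 0.25 ng/mL solution) for 5 hr. After the bla read, CellTiter-Glo was added to the same wells and luminescence read after 30 min at room temperature.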

[15] = qHTS assay to identify small molecule agonists of the TGF-beta/Smad signaling pathway - cell viability counter screen (AID 1346829); also: top concentration of the series differs between compounds; nearly all actives have a fitted effect of over 45% in size
Method in brief: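 CellTiter-Glo luminescence readout; SBE-bla HEK 293T cells, overnight plating, compound 5 hr at 37 C/5% CO2, then bla substrate 2 hr RT, then CellTiter-Glo 30 min RT.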

[16] = qHTS assay to identify small molecule agonists of the TGF-beta/Smad signaling pathway (AID 1346859; active = well fitted activation curve with a large enough effect in the signal ratio in the repeat runs, not every such curve was filed as active; the % refers to the signal ratio; also: series mostly up to about 77 µM)
Method in brief: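 Smad-responsive beta-lactamase reporter cells (HEK 293T) received compounds from DMSO stocks after overnight attachment, were incubated 5 hr, then treated 2 hr with FRET substrate before dual-emission fluorescence measurement (405 nm excitation).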

[17] = biological target: Thyrotropin-releasing hormone receptor (Homo sapiens) (UniProt P34981); assay: qHTS assay to identify small molecule antagonists of the thyrotropin-releasing hormone receptor (TRHR) signaling pathway (AID 1346877; active = well fitted inhibition curve with a large enough effect in the repeat runs, not every such curve was filed as active; also: series mostly up to about 51 µM)
Chain of Thyrotropin-releasing hormone receptor (Homo sapiens) (P34981 whole entry, looked up): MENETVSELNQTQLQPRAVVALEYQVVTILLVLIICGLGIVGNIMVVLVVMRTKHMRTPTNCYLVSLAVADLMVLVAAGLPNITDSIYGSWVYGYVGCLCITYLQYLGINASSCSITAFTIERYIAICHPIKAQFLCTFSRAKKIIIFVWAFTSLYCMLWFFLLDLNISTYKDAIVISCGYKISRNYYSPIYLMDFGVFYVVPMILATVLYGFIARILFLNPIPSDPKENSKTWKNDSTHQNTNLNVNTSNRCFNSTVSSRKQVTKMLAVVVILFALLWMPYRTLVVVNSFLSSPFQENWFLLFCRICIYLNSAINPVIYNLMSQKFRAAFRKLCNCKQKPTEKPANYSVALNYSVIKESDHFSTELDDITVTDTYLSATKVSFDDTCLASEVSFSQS
Method in brief: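 HEK293/TRHR cells, 18 h, 37 °C; Ca2+ dye 2 h; cpd 5 min RT; TRH 1 nM final; fluorescence read 3 min, 1 s intervals; 15 concs, triplicate.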

[18] = biological target: Estrogen receptor beta (Homo sapiens) (UniProt Q92731); assay: qHTS assay to identify small molecule antagonists of the estrogen receptor beta (ER-beta) signaling pathway (AID 1259378; active = well fitted inhibition curve with a large enough effect in the signal ratio in the repeat runs, not every such curve was filed as active; the % refers to the signal ratio)
Chain of Estrogen receptor beta (Homo sapiens) (Q92731 whole entry, looked up): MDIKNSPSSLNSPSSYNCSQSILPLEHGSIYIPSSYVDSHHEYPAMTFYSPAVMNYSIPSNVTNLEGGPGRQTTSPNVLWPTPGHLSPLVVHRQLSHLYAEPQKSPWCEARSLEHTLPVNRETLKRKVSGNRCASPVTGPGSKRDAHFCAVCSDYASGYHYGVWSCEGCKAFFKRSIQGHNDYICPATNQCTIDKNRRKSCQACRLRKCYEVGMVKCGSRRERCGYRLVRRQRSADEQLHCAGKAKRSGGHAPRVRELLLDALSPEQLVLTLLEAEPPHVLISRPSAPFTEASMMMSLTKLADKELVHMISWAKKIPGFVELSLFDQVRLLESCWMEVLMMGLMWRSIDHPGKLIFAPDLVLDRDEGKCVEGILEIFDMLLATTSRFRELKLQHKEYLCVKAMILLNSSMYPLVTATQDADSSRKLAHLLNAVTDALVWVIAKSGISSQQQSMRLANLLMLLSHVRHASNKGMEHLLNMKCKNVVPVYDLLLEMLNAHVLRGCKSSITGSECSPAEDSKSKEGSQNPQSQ
Method in brief: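 ER-beta-UAS-bla HEK293T (GripTite) cells in 2% charcoal-stripped FBS medium were preincubated 6 hr at 37C, dosed with compound, then stimulated with 1 nM E2 (final) for 16 hr; beta-lactamase reporter read by B/G FRET fluorescence after 2 hr substrate loading.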

[19] = biological target: Androgen receptor (Homo sapiens) (UniProt P10275); assay: qHTS assay to identify small molecule agonists of the androgen receptor (AR) signaling pathway in the presence of an antagonist (AID 1259381; calls by dose curve; also: nearly all actives have a fitted effect of over 15% in size)
Chain of Androgen receptor (Homo sapiens) (P10275 whole entry, looked up): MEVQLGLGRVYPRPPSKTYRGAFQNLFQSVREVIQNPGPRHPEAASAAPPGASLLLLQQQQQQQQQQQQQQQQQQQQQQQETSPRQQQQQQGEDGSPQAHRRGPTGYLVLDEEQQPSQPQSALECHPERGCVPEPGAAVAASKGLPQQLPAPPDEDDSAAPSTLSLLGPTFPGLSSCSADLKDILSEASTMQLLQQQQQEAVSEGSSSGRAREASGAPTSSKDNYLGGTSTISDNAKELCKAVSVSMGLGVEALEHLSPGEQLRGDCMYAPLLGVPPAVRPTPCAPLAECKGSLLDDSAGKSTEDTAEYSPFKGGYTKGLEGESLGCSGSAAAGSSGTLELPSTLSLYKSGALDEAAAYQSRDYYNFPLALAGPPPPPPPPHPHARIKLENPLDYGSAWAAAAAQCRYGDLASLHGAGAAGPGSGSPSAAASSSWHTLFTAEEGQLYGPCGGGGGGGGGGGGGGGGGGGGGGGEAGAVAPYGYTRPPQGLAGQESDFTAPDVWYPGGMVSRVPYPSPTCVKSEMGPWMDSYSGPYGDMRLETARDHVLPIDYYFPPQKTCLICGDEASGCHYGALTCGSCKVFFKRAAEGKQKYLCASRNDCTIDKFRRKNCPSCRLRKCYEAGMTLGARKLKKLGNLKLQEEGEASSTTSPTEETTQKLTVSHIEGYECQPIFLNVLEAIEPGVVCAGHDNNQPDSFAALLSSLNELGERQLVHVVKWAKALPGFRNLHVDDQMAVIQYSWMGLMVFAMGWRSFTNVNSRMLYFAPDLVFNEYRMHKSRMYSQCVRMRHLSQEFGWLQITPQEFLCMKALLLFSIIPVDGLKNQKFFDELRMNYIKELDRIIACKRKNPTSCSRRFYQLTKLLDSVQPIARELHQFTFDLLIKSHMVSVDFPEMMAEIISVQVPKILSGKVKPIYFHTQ
Method in brief: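 Luciferase read-out (ONE-Glo, 30min room temperature) in MDA-kb2 MMTV-reporter cells; agonist mode run in presence of AR antagonist nilutamide, 3.0uM final. Compounds tested as 15-point series, 16hr exposure at 37C, 0% CO2.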

Measured: Potency

CNc1ncnc2nc[nH]c12
not listed: [18] | [19]
inactive: all other assays above

COc1cc(C(=O)N2CCOCC2)cc(OC)c1OC
not listed: [6] | [7] | [8] | [10] | [11] | [15] | [17] | [19]
inactive: all other assays above

CCCCCCCCCCC1CO1 (stereo unspecified)
not listed: [6] | [13] | [18] | [19]
inactive: all other assays above

CC(C)CCCC(C)NCCC(C)C (stereo unspecified)
not listed: [11] | [13]
inactive: all other assays above

CCCCCCCCN(C)CCCCCCCC
not listed: [15] | [17] | [18]
inactive: all other assays above

CC(C)N1C(=O)c2ccccc2C1=O
not listed: [13] | [17] | [18] | [19]
inactive: all other assays above

NC(=O)c1c(Cl)cccc1Cl
not listed: [9] | [11] | [13] | [15] | [17] | [18] | [19]
inactive: all other assays above

C=C(C)C1CC=C(C)C(O)C1 (stereo unspecified)
active: [10] 17.3 µM
not listed: [11] | [13] | [18] | [19]
inactive: all other assays above

CC/C=C\CCCCO
not listed: [7] | [8] | [9] | [15] | [17] | [18] | [19]
inactive: all other assays above

CC(C)COC(=O)c1ccccc1O
not listed: [18] | [19]
inactive: all other assays above

CCCCNc1ccccc1
not listed: [12]
inactive: all other assays above

COC(=O)CCCCCCCCC(=O)OC
not listed: [13] | [18] | [19]
inactive: all other assays above

Cc1ncc(CSSCc2cnc(C)c(O)c2CO)c(CO)c1O
not listed: [18]
inactive: all other assays above

CC(=O)CCc1ccc(O)cc1
not listed: [15] | [19]
inactive: all other assays above
